The whole screen tested about 310,000 compounds, of which about 14,000 (4.5%) showed an effect of 50% or more. The effect is printed as a negative number. What follows is part of a selection rich in strong results, with near analogues and random picks from the rest.
target: human ether-à-go-go-related gene (hERG) potassium channel (human, UniProt Q12809); assay: primary screen, population patch clamp on CHO cells stably expressing hERG; higher = less effect of the substance
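Further: peak tail current of the secondary pulse compared with the same well before compound.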

human ether-à-go-go-related gene (hERG) potassium channel, sequence (Q12809 whole entry, looked up): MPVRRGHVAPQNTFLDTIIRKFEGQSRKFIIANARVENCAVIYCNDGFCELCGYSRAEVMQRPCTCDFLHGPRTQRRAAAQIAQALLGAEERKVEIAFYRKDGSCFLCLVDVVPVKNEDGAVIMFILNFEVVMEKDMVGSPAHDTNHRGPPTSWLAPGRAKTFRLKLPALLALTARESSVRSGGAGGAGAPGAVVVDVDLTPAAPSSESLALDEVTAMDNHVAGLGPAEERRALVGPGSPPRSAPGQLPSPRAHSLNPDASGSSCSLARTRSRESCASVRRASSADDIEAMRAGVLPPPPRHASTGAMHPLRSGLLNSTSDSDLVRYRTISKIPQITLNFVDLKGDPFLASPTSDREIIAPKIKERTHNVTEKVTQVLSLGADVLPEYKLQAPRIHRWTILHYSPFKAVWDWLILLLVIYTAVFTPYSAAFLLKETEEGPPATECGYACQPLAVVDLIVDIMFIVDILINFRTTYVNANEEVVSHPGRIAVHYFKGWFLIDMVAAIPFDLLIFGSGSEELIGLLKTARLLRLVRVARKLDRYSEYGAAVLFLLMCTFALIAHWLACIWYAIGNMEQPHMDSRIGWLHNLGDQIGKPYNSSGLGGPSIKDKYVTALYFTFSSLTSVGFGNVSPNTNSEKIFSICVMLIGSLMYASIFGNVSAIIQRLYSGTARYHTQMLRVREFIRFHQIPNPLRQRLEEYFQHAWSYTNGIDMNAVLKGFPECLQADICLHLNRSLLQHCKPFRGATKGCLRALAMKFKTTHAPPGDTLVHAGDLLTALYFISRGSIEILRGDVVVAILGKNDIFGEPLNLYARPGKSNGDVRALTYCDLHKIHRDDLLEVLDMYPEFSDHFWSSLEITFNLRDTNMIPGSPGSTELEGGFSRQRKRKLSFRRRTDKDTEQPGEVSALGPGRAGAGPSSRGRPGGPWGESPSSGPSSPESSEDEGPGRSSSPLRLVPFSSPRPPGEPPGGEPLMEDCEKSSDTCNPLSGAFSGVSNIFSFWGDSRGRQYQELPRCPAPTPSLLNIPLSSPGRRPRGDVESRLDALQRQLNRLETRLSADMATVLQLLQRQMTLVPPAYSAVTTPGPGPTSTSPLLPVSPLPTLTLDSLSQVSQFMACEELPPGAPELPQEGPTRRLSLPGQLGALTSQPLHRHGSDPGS

Structure (SMILES) | hERG current change (%, negative = inhibition) at 10uM [%]
Cc1ccc(NC(=O)CCN2CC(C)OC(C)C2)cc1C.Cl (stereo not drawn) | 19.1
Cc1ccc2[nH]c3c(=O)n(Cc4ccccn4)cnc3c2c1 | -1.6
COc1ccc(C2N(C(=O)C(F)(F)F)C(C)CN2S(=O)(=O)c2ccc(C)cc2)cc1 (stereo not drawn) | 11.2
COc1ccc(NS(=O)(=O)c2cccc(C(=O)NCC(c3ccco3)N3CCCC3)c2)cc1 (stereo not drawn) | -36.8
C/C=C/c1ccc(OCCCCN(C)Cc2ccccc2)c(OC)c1.O=C(O)C(=O)O | -79.4
O=C(CN1CCCCC1)NN(Cc1ccccc1)c1ccccc1.O=C(O)C(=O)O | -73.3
COC(=O)c1ccc(C23CC4(C2)[C@H](CN(Cc2cccnc2)[C@@H]4c2ccccc2)C3c2ccccc2)cc1 (stereo partly drawn) | 12.8
COCCCn1c(SCC(=O)Nc2sc3c(c2C#N)CCCC3)nnc1-c1ccncc1 | -49.4
Clc1ccc(Cn2nnc(-c3ccc(N4CCOCC4)cc3)n2)cc1 | 4.16
Cc1cc(Nc2c(C)cccc2C)n2nc(C)nc2n1 | 3.66
CCCC(=O)Nc1cc(Cl)ccc1N1CCN(C(=O)CC)CC1 | -33.1
COc1ccc(OCCOCCN2CCOCC2)cc1 | 5.25
Cc1cc(C)n2cc(CSc3nc4cc(Cl)ccc4o3)nc2n1 | -68.1
CCOCCn1c(CN2CCN(c3cccc(Cl)c3)CC2)nc2c1c(=O)n(C)c(=O)n2C | -55
COCCCNS(=O)(=O)c1ccc2c(c1)OCCO2 | 6.53
C/C=C(\C)CN1CCCC(CO)(Cc2ccccc2)C1 (stereo not drawn) | 10.4
O=C(CCOc1ccccc1)Nc1ccnn1C1CCN(CCc2ccccc2)CC1 | -65.1
Oc1c(C=NCc2ccncc2)sc2ccccc12 | -38.4
Cc1ccc(C(=O)NCCN2C3=NC[C@H](C)N3C[C@H]2Cc2ccc(O)cc2)cc1Br | -8.85
COc1cccc(C2=NC(C)(C)NC(c3ccccc3O)C2)c1 (stereo not drawn) | 2.64
CCn1cc(C(=O)N2CCOCC2)c(=O)c2cc(S(=O)(=O)N(C)C3CCCCC3)ccc21 | 0.899
CC1(C)CC2CC(C)(CN2S(=O)(=O)c2cccc(C(=O)OCC(=O)NC(N)=O)c2)C1 (stereo not drawn) | -57.1
O=C(N1CCCCCC1)n1c(Cc2ccccc2)nc2ccccc21 | -30.5
S=c1[nH]c2cnccc2n1Cc1ccccc1 | 12.4
